Test results taken from publication PMC4552634, “A New Set of Chemical Starting Points with Plasmodium falciparum Transmission-Blocking Potential for Antimalarial Drug Discovery” (PLoS ONE, 2015).
Screen size: about 13,000 compounds; about 3,200 (25%) showed an effect of 50% or more. Some of the results follow.

tested on: P. falciparum stage V gametocytes; set-up: BacTiter-Glo ATP luminescence viability of purified stage V gametocytes in 384-well plates, per cent inhibition versus DMSO; conditions: 48 h, 5 µM; inhibitor

SMILES	% Inhibition [%]
CS(=O)(=O)CCNCc1cccc(-c2ccc3c(Nc4ccc(Oc5cccnc5)cc4)ccnc3c2)c1 [TCMDC-138488]	-52.67
O=[N+]([O-])c1ccc(Oc2c(Cl)cc(S(=O)(=O)N3CCC(CN4CCC(c5c[nH]c6ccccc56)CC4)CC3)cc2Cl)c(Cl)c1 [TCMDC-140169]	-22.29
Nc1nc2ccc(CN(C=O)c3ccc(C(=O)N[C@@H](CCC(=O)O)C(=O)O)cc3)cc2c(=O)[nH]1 [TCMDC-132048]	3.734
COc1ccc2nccc([C@@H](O)CN3CCC(NCc4ccc5nsnc5c4)CC3)c2c1 [TCMDC-140928]	4.203
O=C(Nc1ccc(C(=O)Oc2ccc3ccccc3c2)cc1)N[C@@H](Cc1ccc(O)cc1)C(=O)NC1CCN(Cc2ccc(O)cc2)C1 (some centres unmarked) [TCMDC-135358]	-34.98
O=C(Nc1ccc(OC2CCN(Cc3ccc(F)cc3)CC2)c(Cl)c1)c1ccccc1 [TCMDC-133751]	2.198
Cc1cc(NC(=O)c2coc3cc(F)c(N4CC(C)N(C)C(C)C4)cc23)ccc1-n1ccnc1 (centres unmarked) [TCMDC-141394]	18.23
NC(=O)c1ccc(C(=O)Nc2cccc(-c3ccc(-c4nc5ccc(C(F)(F)F)cc5[nH]4)cc3)c2)cc1 [TCMDC-132193]	-16.46
C[C@@H](N)C#Cc1cc2c(Nc3ccc(OCc4cccc(F)c4)c(Cl)c3)ncnc2s1 [TCMDC-134655]	18.43
Fc1ccc2[nH]c3c(NCCCN4CCOCC4)ncnc3c2c1 [TCMDC-124555]	-45.7
CNCCNCc1ccc(-c2ccc(-c3nc4ccc(C(F)(F)F)cc4[nH]3)s2)cc1 [TCMDC-132838]	66.7
COc1cc2c(cc1S(=O)(=O)c1ccc(NC(=O)c3ccc4ccccc4c3)cc1)CCN(C)CC2 [TCMDC-133792]	8.081
CCCCCCCN1C2CCC1CC(CCOc1ccnc3ccc(OC)cc13)C2 (stereo not drawn) [TCMDC-139275]	73.47
Nc1nc(N)c2cc3ccc(OCc4ccccc4)cc3nc2n1 [TCMDC-137967]	109.1
Fc1cccc(COc2ccc(Nc3ncnc4ccc(C#C[C@H]5CCCN5)cc34)cc2Cl)c1 [TCMDC-135437]	-6.979
O=C(Nc1cccc(-c2cccc(-c3nc4ccc(F)cc4[nH]3)c2)c1)c1cnc[nH]1 [TCMDC-136932]	-61.11
O=C(Nc1cccc(N2CCC(NCCCn3ccnc3)CC2)c1)c1cccc(C(F)(F)F)c1 [TCMDC-124663]	36.86
Cc1[nH]nc2cc(Nc3ccnc(Nc4cccc(CN5CCOCC5)c4)n3)ccc12 [TCMDC-138632]	3.491
CCCCCOc1ccc(C(=NC)N(CCCCC)CCCCC)c2ccccc12 [TCMDC-137703]	109.8
CCOc1ccc(-c2nonc2NC(=O)c2cccs2)cc1OCC [TCMDC-125207]	83.06
CCc1[nH]nc(C(=O)NC2CCN(CC3(c4ccc(OC)cc4)CCCCC3)CC2)c1C [TCMDC-124840]	100.4
O=C(Nc1cccc(-c2nc3ccccc3[nH]2)c1)c1ccc(-c2cccc([N+](=O)[O-])c2)o1 [TCMDC-125228]	18.9
Oc1ccc(Br)cc1C(O)CNCc1ccccc1OCc1ccccc1 (centres unmarked) [TCMDC-140564]	21.06

SMILES	% Inhibition [%]
CC(=O)Nc1ncc(C(=O)Nc2ccc(-c3cccc(-c4nc5ccc(F)cc5[nH]4)c3)cc2)s1 [TCMDC-136912]	21.3
COC(=O)Cn1c2ccccc2c2c(N)c(C(=O)OC)c(C)nc21 [TCMDC-131562]	7.659
C=C[C@]1(C)C[C@@H](OC(=O)NC(=O)C2CCN(C(=O)CSc3ccccc3)CC2)[C@]2(C)[C@H](C)CC[C@]3(CCC(=O)[C@H]32)[C@@H](C)[C@@H]1O [TCMDC-139971]	14.26
CCNc1cc(C)nc(Nc2ccc(NS(=O)(=O)c3cc(OC)ccc3OC)cc2)n1 [TCMDC-124953]	-19.07
NC1CCCN(Cc2cccc(-c3ccc(-c4nc5ccc(C(F)(F)F)cc5[nH]4)cc3)c2)C1 (centres unmarked) [TCMDC-133839]	50.43
c1ccc(N2CCN(c3cc(-c4cccnc4)nc(-c4ccncc4)n3)CC2)nc1 [TCMDC-125418]	44.02
O=C(N[C@H]1CCN(Cc2ccc(OCCCN3CCCCC3)cc2)C1)c1ccc(Oc2ccccc2)cc1 [TCMDC-141773]	88.22
Cc1cc(C(=O)Nc2ccc3c(c2)CCN3C2CCN(Cc3ccc4nsnc4c3)C2)no1 (stereo not drawn) [TCMDC-135076]	-30.56
N#CCCN1CCN(Cc2cccc(-c3ccc(-c4nc5ccccc5[nH]4)cc3)c2)CC1 [TCMDC-133852]	-22.87
CN(C)c1ccc(CN2CCC(CNC(=O)c3cc(-c4cccc(C(F)(F)F)c4)cs3)C2)cc1 (centres unmarked) [TCMDC-134452]	29.06
Cc1ccc(N)cc1-c1nc(NC2CC(C)(C)NC(C)(C)C2)nc2c1ccc(=O)n2-c1c(F)cccc1F [TCMDC-135790]	57.86
CN(CCCc1c[nH]c2ccccc12)CC1CCN(C(=O)/C=C/c2ccc(Cl)c(Cl)c2)CC1 [TCMDC-140117]	55.67
COc1cc(NC(=O)/C=C/c2ccccc2Cl)cc(OCCN2CCC(O)(c3ccccc3)CC2)c1 [TCMDC-140934]	-1.317
CCCCNCc1ccc(-c2nc(CN(Cc3ccc(Cl)c(Cl)c3)C(=O)CN(C)C)cs2)cc1 [TCMDC-141703]	68.39
COc1ccc(-c2ccc([N+](=O)[O-])cc2C(=O)NCC(C)Oc2ccc(C(F)(F)F)cc2)cc1 (centres unmarked) [TCMDC-132304]	94.55
N#Cc1c(N2CCCCCC2)nc(N)c2c(N)nc3c(c12)CC(=O)N3c1ccc(F)cc1 [TCMDC-123902]	44.67
CN(C)S(=O)(=O)c1ccc(N2C(=O)C3C(C2=O)C2(c4ccccc4)C(=O)C3(c3ccccc3)C(c3ccccc3)=C2c2ccccc2)cc1 (stereo not drawn) [TCMDC-132095]	-66.42
COc1cc2nc(N3CCC(CNC(=O)c4ccc(-c5ccc(C#N)cc5C)cc4)CC3)nc(N)c2cc1OC [TCMDC-138735]	105.2
CCN(CCN(C)C)Cc1ccc(-c2ccc(NS(=O)(=O)c3cccc4cccnc34)cc2)cc1 [TCMDC-136600]	46.29
COCC(=O)N(Cc1cccc(-c2ccc(CNCCc3ccccc3)cc2)c1)C1CCN(Cc2ccccc2)CC1 [TCMDC-140536]	103
O=C(CNCC1CCCCC1)Nc1cc(C(F)(F)F)ccc1Cl [TCMDC-124505]	6.087
CN(C)c1ccc(-c2cscc2C(=O)NC2CCCN(Cc3cccnc3)C2)cc1 (stereo not drawn) [TCMDC-134489]	34.49
Cc1[nH]c2c(C)cccc2c1C1CCN(CCC2CCN(C(=O)/C=C/c3ccc(Cl)c(Cl)c3)CC2)CC1 [TCMDC-139803]	38.01

SMILES	% Inhibition [%]
CCn1c(-c2nonc2N)nc2c(-c3cccc(NC(=O)Nc4ccccc4Cl)c3)ncc(OCCCN)c21 [TCMDC-136192]	107.4
COc1ccc(CNCc2cccc(-c3cccc(-c4nc5cccc(C)c5[nH]4)c3)c2)cc1.O=C(O)C(F)(F)F [TCMDC-132732]	-64.2
COc1ccc(C(=O)c2ccc3[nH]cc(C4=CCN(C)CC4)c3c2)cc1 [TCMDC-137276]	-3.804
Cc1c(Cl)cccc1S(=O)(=O)N1CCCCC(c2ccc(C(F)(F)F)cc2)=N1 [TCMDC-134534]	-14.43
Cc1ccccc1Cn1ccc2c3c(N)nc(N)nc3ccc21 [TCMDC-137812]	70.17
Cc1ccc2[nH]c3ccccc3c(=O)c2c1 [TCMDC-123947]	19.38
COc1ccc2[nH]c3ccccc3c(=O)c2c1 [TCMDC-123948]	14.64
CCC1(CC)N=C(N)N=C(N)N1OCc1ccc(Cl)c(Cl)c1 [TCMDC-131656]	33.88
O[C@H]1[C@H](OCc2ccc(-c3ccccc3)cc2)CC[C@@H]1N1CCCCC1 [TCMDC-132078]	-8.021
FC(F)(F)c1ccc2nc(-c3cccc(-c4cccc(CNCCN5CCNCC5)c4)c3)[nH]c2c1 [TCMDC-132871]	79.56
NCc1ccc(-c2ccccc2CN(C(=O)Nc2ccccc2)C2CCN(Cc3ccccc3)CC2)cc1 [TCMDC-140577]	94.87
CCn1c(-c2nonc2N)nc2cnc(Oc3cccc(NC(=O)c4ccc(OCCN(C(C)C)C(C)C)cc4)c3)cc21 [TCMDC-135777]	-15.21
Cc1ccc(O)c(CN2CCCC(COC(c3ccc(F)cc3)c3ccc(F)cc3)C2)c1 (centres unmarked) [TCMDC-136033]	-2.358
O=C(C1CC1)N1c2ccccc2CCc2ccccc21 [TCMDC-123880]	17.87
COc1ccc(-n2nc(C(=O)NCCC3=CCCCC3)c3ccccc3c2=O)cc1 [TCMDC-123609]	10.78
O=C(NCCNc1noc(-c2sccc2Br)n1)c1ccc(Cl)cc1 [TCMDC-134182]	2.834
O=C(Nc1ccc([N+](=O)[O-])cc1)Nc1cc(OCC(F)(F)F)cc(OCC(F)(F)F)c1 [TCMDC-124533]	87.27
CS(=O)(=O)N1CC2(CCN(CCC(NC(=O)Nc3ccccc3)c3ccc(Cl)c(Cl)c3)CC2)c2ccccc21 (centres unmarked) [TCMDC-141766]	12.26
COc1ccc(C(=O)Nc2cc(Cl)c3c(c2)C2CCCN2CC3)cc1C(F)(F)F (centres unmarked) [TCMDC-139417]	-51.32
Cc1ccccc1C1CCN(C2CCC(NC(=O)/C=C/c3ccc(C#N)cc3)CC2)CC1 (centres unmarked) [TCMDC-133527]	-65.01
CN1CCN(CCCSc2ccc3c(c2)ncn3-c2cc(OCc3ccccc3C(F)(F)F)c(C(N)=O)s2)CC1 [TCMDC-135408]	12.22
Fc1ccc2nc(-c3ccc(-c4ccc(CNCCc5ccncc5)cc4)s3)[nH]c2c1 [TCMDC-132848]	-14.58
